The source of these data is PubChem BioAssay (NCATS).

Results filed as inconclusive are left out. Values without a mark were called inactive. Calls come from the whole dose curve; as a rule, active = well fitted cell-killing curve with a large enough effect in the repeat runs; inconclusive = weak or mixed curves, or effect the other way; inactive = flat fitted curve, though single readings scatter.
% is set by controls: 0 for no effect and ±100 for the full control effect.

This experiment is described as follows: qHTS assay for small molecule antagonists of the retinoid-related orphan receptor gamma (ROR-gamma) signaling pathway - cell viability counter screen (AID 720652).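 Note: compound exposure lasted 16 hr before ATP read.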 The following applies: RORgamma reporter cell line viability counter screen; series mostly up to 92.2 µM; activity change, negative = cytotoxicity: at the top concentration. The source says: National Center for Advancing Translational Sciences [NCATS]
NIH Chemical Genomics Center [NCGC]
National Institutes of Environmental Health Sciences [NIEHS]
National Toxicology Program [NTP]
Nuclear steroid hormone receptors are involved in many biological processes including inflammatory responses, cell proliferation, and apoptosis. Environmental factors or compounds disrupting these nuclear receptor pathways and gene expression may promote susceptibility to immunotoxicants and autoimmune diseases. One important group of these expression factors are the retinoid-related orphan receptors. To assess compounds that may interfere with the retinoid-related orphan receptor gamma (ROR-gamma) transcription factor, a cell-based luciferase assay was used.
The CHO cell-based assay utilizes a TET-inducible ROR expression factor and ROR response element-LUC reporter gene. Reporter activity was induced using doxycycline and measured after 16hr incubation. Luminescence was read using Viewlux (PerkinElmer), where a decrease in reporter activity would show a decrease in luminescence. The cytotoxicity of the compounds against ROR response-Luc reporter gene cell line was quantified by measuring the intracellular ATP content.
1,000 cells in 4 uL/well were dispensed into white wall/solid bottom 1536-well plates using a Multidrop Combi (Thermo Scientific) dispenser. Following incubation at 37 C and 5% CO2 for 5 hr, 23 nL compound or DMSO vehicle were transferred by a pin tool, then the plates were treated with 1 ul doxycycline to induce reporter gene activity. After 16 hr incubation at 37 C and 5% CO2, 5 uL/well of CellTiter-Glo reagent (Promega) was then added to each plate using a Flying Reagent Dispenser and incubated at room temperature for 30 min. The luminescence intensity was quantified on a ViewLux plate reader (PerkinElmer).
Regarding `Cc1ccccc1C#N`, the “activity change, negative = cytotoxicity” value is 5.15%. The same measure for `Cc1ccc2nc(-c3ccc(N)cc3)sc2c1S(=O)(=O)O`: -1.33%.

Turning to `O=C1CCCCC1`, the “activity change, negative = cytotoxicity” value was 3.69%. Turning to `C1COC1`, the “activity change, negative = cytotoxicity” value is 11.4%. The same measure for `S=C([S-])NCCNC(=S)[S-].[Zn+2]`: 3.2%. In the case of `Nc1cccc2c(=O)[nH][nH]c(=O)c12`, the “activity change, negative = cytotoxicity” value was -7.54%. The figure for `C=CCOC(=O)COCCC(C)C` is 8.02%. With `CCNc1cc(O)ccc1C`, the “activity change, negative = cytotoxicity” value was -1.43%.

Regarding `Cc1cccc(C(=O)O)c1`, the “activity change, negative = cytotoxicity” value is -7.94%. The figure for `CCOCCO` is 0.203%; for `CCCCC(=O)N(C)C` it is 2%; for `Nc1nc(-c2ccccc2)cs1` it is -12.2%. The figure for `NS(=O)(=O)O` is -0.14%; for `Cc1cccc2cccnc12` it is 0.296%; for `CC(C)Nc1ccccc1` it is 0.305%. The same measure for `CCCC(Cl)CCCC(Cl)CCC(Cl)CCC(Cl)CCC(Cl)CCCC(Cl)CCC` (stereo not given): -7.32%; for `Cc1ccc(C)c(N)c1`: 4.18%. On to `O=C1OC(=O)c2c(Cl)c(Cl)c(Cl)c(Cl)c21`, for which the “activity change, negative = cytotoxicity” value was -3.57%.

For `O=Cc1ccc(CO)o1`, the “activity change, negative = cytotoxicity” value was 1.68%. Regarding `Cc1ccc(CO)cc1`, the “activity change, negative = cytotoxicity” value is -9.87%. For `CN(C)CCCCl`, the “activity change, negative = cytotoxicity” value is 0.439%. The figure for `CC/C=C/C#N` is -0.393%; for `CCc1ccccc1O` it is -3.18%. The same measure for `Clc1cc(Cl)cc(Cl)c1`: 5.84%; for `CC(C)C=O`: 13.8%. Take `Clc1ccccn1`: the “activity change, negative = cytotoxicity” value was 9.01%. Regarding `O=C(O)c1ccccc1Cl`, the “activity change, negative = cytotoxicity” value was 0.431%. The figure for `CCCCN(CCO)CCCC` is -18.1%; for `Cc1cccc(C)c1O` it is 3.98%; for `FC(F)(F)c1cccc(Cl)c1` it is 8.13%. The figure for `Nc1ccccc1S(=O)(=O)O` is 11.4%; for `O=Cc1cccc(Br)c1` it is 13.6%. The same measure for `Cc1c(N)cccc1N`: -2.27%. As for `C/C=C1\CC2C=CC1C2` (stereo not given), the “activity change, negative = cytotoxicity” value was 12.3%. On to `CCCCC(CC)CNCC(CC)CCCC` (stereo not given), for which the “activity change, negative = cytotoxicity” value is 6.83%.

For the compound `O=C(O)c1c(Cl)cccc1Cl`, the “activity change, negative = cytotoxicity” value is -7.25%. On to `CC/C=C1/OC(=O)c2ccccc21`, for which the “activity change, negative = cytotoxicity” value was 3.48%. Turning to `CCC(C)O` (stereo not given), the “activity change, negative = cytotoxicity” value is 6.88%.

For `Oc1cccc(Nc2ccccc2)c1`, the “activity change, negative = cytotoxicity” value was -2.12%.

Turning to `C=C(C)C(=O)OCC(C)C`, the “activity change, negative = cytotoxicity” value was 9.46%.
